Measurements: PubChem BioAssay (NCI)
The panel holds about 83,000 compounds, 20% with a hit somewhere; the sample as a whole holds those more often.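 Each cell line was grown in a 96-well plate and treated with one concentration of compound for 48 hours. Values below 10 were considered active.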 Unmarked numbers belong to inactive results. Active and inactive are the calls of the source.

What follows are compounds tested on TK-10 renal (assay: NCI-60 one-dose screen, 48 h (100 = growth as untreated, 0 = no growth, -100 = all killed)). Settings: 10 µM unless noted.
For `Cc1ncc(C(=O)Nc2ccc(CN3CCN(C)CC3)c(C(F)(F)F)c2)cc1C#Cc1cnc(NC2CC2)c2ncccc12`, the growth was -92.2% (active). In the case of `COc1cc(NC(C)CCCN)c2nccc(C)c2c1OC` (stereo unspecified), the growth is reported as 114%. For `CCOC(=O)CCCCCCCCC(=O)OCC`, the growth was 104%. With `CCCCCCCCC/C(=N\NC(=O)c1ccncc1)c1ccc(O)c(O)c1O` the growth was 43.1%. With `C/C=C(/C)C(=O)OC1C=C(CO)C(=O)C(OC(=O)C2(C)OC2C)C1C(C)C` (stereo unspecified) the growth was -31.8% (active). For `Cc1nc(NC(=O)NC2CCCCC2)sc1C(=O)NN`, the growth was -14.2% (active). `COc1ccc(Cn2cc3c(c2-c2ccc(OC)cc2)CCc2cnoc2-3)cc1` was tested, and the growth was 69.1%. For `CCOC(=O)CSSCC(=O)OCC`, the growth was 103%. Compound `O=C(N/N=C/c1cc(Cl)ccc1O)C(=O)N/N=C/c1cc(Cl)ccc1O` has a growth of 76.3%. `Nc1nc2c(c3cnccc13)C(c1cccc(Br)c1)Cc1cnccc1-2` (stereo unspecified) showed a growth of 28.5%. Work on `COc1ccc(Cn2cc3c(c2-c2ccc(O)cc2)CCc2cnoc2-3)cc1` yielded a growth of 72.8%. In the case of `COc1cccc(CNC(=O)c2cccc(C3CC(=O)c4c(cc(OC)c(OC)c4OC)O3)c2)c1` (stereo unspecified), the growth is reported as 87.7%. In the case of `COc1nc(OC)nc(-c2cc(-c3cc(OC)c(OC)c(OC)c3)no2)n1`, the growth is reported as 101%. In the case of `O=C(N/N=C/c1ccccc1Cl)c1cccc2ccccc12`, the growth is reported as 113%. With `CCCCCCCCCC[N+](C)(C)C` the growth was -25.1% (active). Work on `Cc1nc2c(nnn2-c2ccccc2)c2nc(-c3ccc(Cl)cc3)oc(=O)c12` yielded a growth of 108%.
